Test results from PubChem BioAssay (NCATS).
The source made the active and inactive calls. The call rests on the fitted dose curve; in most records, active means well fitted inhibition curve with a large enough effect; inconclusive means small, poorly fitted or top-dose-only effect; inactive means no such curve, though single readings can be large or run the other way.

Assay: qHTS assay for measurement of the activity of small molecule inhibitors on Zika virus induced Caspase-3 activity in human astrocytoma cells (AID 1224859);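 further: plate controls were ZIKV-infected untreated cells for no effect and uninfected cells for full effect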
Settings: SNB-19 ZIKV-induced caspase-3/7, luminescence, 6 h; series mostly up to 45.7 µM; activity change, negative = inhibition: at the top concentration
Outline: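 Percent inhibition of virus-induced caspase-3/7 signal is calculated against uninfected and ZIKV-infected control cells. Cells are SNB-19, infected at 2 FFU/cell for 6 h after 1 h compound exposure.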

SMILES | activity change, negative = inhibition
NCC1OC(O[C@H]2[C@H](O)[C@@H](OC3C(O)C(N)CC(N)C3OC3OC(CO)C(O)C(O)C3N)O[C@@H]2CO)C(N)C(O)C1O (some centres undefined) | -0.194% (inactive)
CCN(CC)c1ncnc2c1ncn2[C@@H]1O[C@H](COP(=O)(O)OP(=O)(O)C(Br)(Br)P(=O)(O)O)[C@@H](O)[C@H]1O | -3.45% (inactive)
CC(C)Cc1ccc([C@H](C)C(=O)O)cc1 | -32.2% (inactive)
COC(=O)C1=C(C)NC(C)=C(C(=O)OCC(C)=O)C1c1ccccc1[N+](=O)[O-] (centres undefined) | -2.67% (inactive)
NCCO | -11.3% [at 92.8 µM] (inactive)
CN1CCC[C@H]1c1cccnc1 | 7.83% (inactive)
CC(COc1ccc(/C=C/c2ccccc2)cc1)[N+](C)(C)C (centres undefined) | 4.71% (inactive)
Oc1cc2c(cc1O)CN(C(=S)NCCc1ccc(Cl)cc1)CCC2 | -0.264% (inactive)
CCOC(=O)N1CCN(/[N+]([O-])=N/Oc2ccc([N+](=O)[O-])cc2[N+](=O)[O-])CC1 | -9.98% (inactive)
C[N+]1(C)[C@@H]2CC(OC(=O)[C@H](CO)c3ccccc3)C[C@H]1[C@@H]1O[C@@H]12 (some centres undefined) | 12.9% (inactive)
OC[C@H]1O[C@@H](n2cnc3c(Nc4ccccc4)ncnc32)[C@H](O)[C@@H]1O | 6.33% (inactive)
c1ccc(-c2ccccn2)nc1 | -14.1% (inactive)
COc1cc(OC)c(/C=C2/C(=O)Nc3ccccc32)c(OC)c1 | -0.956% (inactive)
Nc1nc(Cl)nc2c1ncn2[C@@H]1O[C@H](CO)[C@@H](O)[C@H]1O | 3.86% (inactive)
NC(=O)C1=CN(C2OC(COP(=O)(O)OP(=O)(O)OC[C@H]3O[C@@H](n4cnc5c(N)ncnc54)[C@H](OP(=O)(O)O)[C@@H]3O)C(O)C2O)C=CC1 (some centres undefined) | 7.89% (inactive)
CCCCC/C=C\CC(O)/C=C/c1cccc(CC(O)CCCCO)n1 (centres undefined) | 8.06% (inactive)
O=C1O/C(=C/Br)CCC1c1cccc2ccccc12 (centres undefined) | 22.9% (inactive)
Nc1nc(Nc2ccccc2)nc2c1ncn2[C@@H]1O[C@H](CO)[C@@H](O)[C@H]1O | 5.65% (inactive)
CNC(=O)[C@H]1O[C@@H](n2cnc3c(NCc4cccc(I)c4)ncnc32)[C@H](O)[C@@H]1O | 31.2% (inactive)
O=C(O)c1cc(=O)c2c(Cl)cc(Cl)cc2[nH]1 | -4.55% (inactive)

SMILES | activity change, negative = inhibition
CCCCN1CCC(n2c(=O)[nH]c3ccccc32)CC1 | -2.75% (inactive)
C[N+]1(C)CCC(OC(=O)C(c2ccccc2)c2ccccc2)CC1 | -9.18% (inactive)
N#C/C(=C\c1ccc(O)c(O)c1)C(=O)NCc1ccccc1 | 0.744% (inactive)
CCCCCCCCCCCCCCCCCC(=O)NCC(COP(=O)([O-])OCC[N+](C)(C)C)OCC (centres undefined) | 68.5% (inactive)
N#C/C(=C\c1ccc(O)c(O)c1)C(=O)NCCCc1ccccc1 | 7.31% (inactive)
CC(C)OC(=O)c1cc(C(=O)OC(C)C)cc([N+](=O)[O-])c1 | -3.07% [at 92.8 µM] (inactive)
CC(C)CC(NP(=O)(O)O[C@@H]1O[C@@H](C)[C@H](O)[C@@H](O)[C@H]1O)C(=O)NC(Cc1c[nH]c2ccccc12)C(=O)O (some centres undefined) | -0.572% (inactive)
CCCCCCCCCCCCCCCC(=O)NCC(COP(=O)([O-])OCC[N+](C)(C)C)OCC (centres undefined) | 84.3% (inactive)
Cc1nc2sccn2c(=O)c1CCN1CCC(=C(c2ccccc2)c2ccc(F)cc2)CC1 | 8.39% (inactive)
C[N+](C)(C)CC(=O)[O-] | -5.18% (inactive)
S=c1[nH]c2ccccc2s1 | -3.22% [at 92.8 µM] (inactive)
NCCSSCCN | -1.95% (inactive)
O=C(O)[C@@H]1C[C@H](C(=O)O)N1 | -9.61% (inactive)
COc1cc2c(CCNC(C)=O)c[nH]c2cc1Cl | 5.05% (inactive)
CN(C)c1ccc(C(=C2C=CC(=[N+](C)C)C=C2)c2ccccc2)cc1 | 47.3% (inactive)
CCOc1ccc2nc(S(N)(=O)=O)sc2c1 | -12.5% (inactive)
CCN1/C(=C/C(C)=O)Sc2ccc(OC)cc21 | -3.29% (inactive)
CC1CN(S(=O)(=O)c2cccc3cnccc23)CCN1 (centres undefined) | -4.07% (inactive)
NC(CCCP(=O)(O)O)C(=O)O (centres undefined) | 7.67% (inactive)
